# CYP2C9 activ = CYP2C9 (human) activation | activation factor at 5 µM | actives 1.4% (n = 96,000) | P11712 | recombinant CYP2C9, luciferin-H conversion, luminescence; hits give high values; factor 1 = untreated enzyme, 0 = blocked;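 active = activation factor of 2 or more for CYP2C9 at a 5 µM dose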;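 also: 0 = sulfaphenazole-blocked wells and 1 = vehicle-only wells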
# Measles CPE = protection of cells from measles virus. protection (pct of control), % at 4 µM. Measles virus-infected cells, CPE protection, absorbance. actives 1.5% (n = 140,000). AID 841; in the data active = protection mostly above about 24%, no sharp cut-off; inactive = mostly below about 26%
# CYP2C19 inhib = human CYP2C19 inhibition | P33261 | CYP2C19 Supersomes, luciferin-H EGE luminescence, 30 min | inhibition, % at 5 µM | actives 21% (n = 96,000);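 active = CYP2C19 inhibition above a set limit at 5 µM in the primary screen, cut at about 50% in these data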;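 also: plate controls were negative control wells for no effect and 2.5 mM tranylcypromine positive control for full effect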
# Target sequence (P33261 whole entry, looked up): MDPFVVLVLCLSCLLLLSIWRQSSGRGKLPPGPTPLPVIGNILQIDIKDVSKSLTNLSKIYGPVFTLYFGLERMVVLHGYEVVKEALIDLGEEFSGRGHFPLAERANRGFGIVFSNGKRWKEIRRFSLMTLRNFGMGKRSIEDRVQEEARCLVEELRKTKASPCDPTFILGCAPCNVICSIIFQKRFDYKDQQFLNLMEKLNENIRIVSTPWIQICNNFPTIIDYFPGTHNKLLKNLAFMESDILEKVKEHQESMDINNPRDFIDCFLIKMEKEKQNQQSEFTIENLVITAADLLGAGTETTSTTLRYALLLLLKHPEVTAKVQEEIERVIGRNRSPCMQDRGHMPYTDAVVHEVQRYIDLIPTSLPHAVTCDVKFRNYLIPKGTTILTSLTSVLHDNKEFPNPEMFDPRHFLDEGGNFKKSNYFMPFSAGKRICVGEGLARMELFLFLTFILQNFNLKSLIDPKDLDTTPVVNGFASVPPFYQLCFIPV
# CYP2C9 inh = blocks human cytochrome P450 2C9; inhibition, % at 5 µM; P11712; AID 777; CYP2C9 Supersomes, luciferin-H conversion, luminescence; actives 20% (n = 96,000);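 active = blocking of liver enzyme CYP2C9 beyond about 50% at 5 µM, limit read from the data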
# CYP2C19 activ = cytochrome P450 2C19 (human) activation; P33261; activation factor at 5 µM; recombinant CYP2C19, luciferin-H EGE luminescence; hits give high values; 0 = fully inhibited enzyme, 1 = untreated enzyme; 96,000 tested, under 10 active; AID 1025;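 active = activation factor of at least 2 at 5 µM in the primary screen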;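 also: 0 = wells with 2.5 mM tranylcypromine and 1 = vehicle-only wells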
# Numbers without * were called inactive; . = no result shown. Most compounds without a hit are left out; they make up all but 22% or so of the library.
SMILES,CYP2C9 activ,Measles CPE,CYP2C19 inhib,CYP2C9 inh,CYP2C19 activ
CCSc1nc2c(sc3nc(C)cc(C)c32)c(=O)[nH]1,0.4,7,14,58*,0.9
COc1ccc(Br)cc1C1CC(=O)N2CN(Cc3ccccc3)CSC2=C1C#N (stereo not drawn),0.1,10,70*,94*,0.3
CC(SCC(=O)NC12CC3CC(CC(C3)C1)C2)C(=O)O (stereo not drawn),.,9,.,.,.
Cn1nnnc1SCCNCc1ccc(Cl)cc1,1.1,17,84*,-14,0.2
CC(C)NC1CS(=O)(=O)CC1O (stereo not drawn),1.1,13,-5,-5,1
O=S(=O)(c1ccccc1)c1nc(-c2ccco2)oc1N1CCCCCC1,0.4,9,66*,58*,0.3
COC(C(=O)Nc1cccc(F)c1)c1ccccc1 (stereo not drawn),0.8,44,50*,23,0.5
COc1ccccc1C(=O)COC(=O)c1ccccc1OCC(=O)Nc1ccc(SC(F)F)cc1,.,13,.,.,.
O=C(Nc1cc(C(F)(F)F)ccc1N1CCCCC1)c1cccc([N+](=O)[O-])c1,0.4,2,33,56*,0.7
CCC(C)N(C(=O)COC(=O)c1cn(CC)c2nc(C)ccc2c1=O)C1CCS(=O)(=O)C1 (stereo not drawn),1.1,.,-15,-10,1.2
COc1ccc(NC(=O)N2CCCC2)cc1OC,1.2,6,6,-22,0.9
Cc1c(OCc2nn[nH]n2)ccc2c3c(c(=O)oc12)CCC(C)C3 (stereo not drawn),0,2,85*,98*,0.2
O=C(CSc1nnc(C2CCCCC2)n1-c1ccccc1)NCc1ccco1,0.7,9,15,33,0.8
Cc1ccc(-c2cc(C(=O)NC3=NCCS3)c3ccccc3n2)cc1C,.,2,.,.,.
COc1ccc(OC)c(S(=O)(=O)NCCO)c1,1.1,4,-8,-7,1.1
Fc1ccc(-c2cnc(-c3cccs3)o2)cc1,0.9,6,7,6,0.9
COc1ccc2cc(C(=O)c3ccccc3)c(=O)oc2c1,1.5,5,92*,-52,0.1
Cc1ccc(OCC(=O)Nc2ccc3c4c(cccc24)CC3)c(C)c1,.,6,.,.,.
O=C(NC1CCCC1)C1CCCN(S(=O)(=O)c2cnc[nH]2)C1 (stereo not drawn),0.8,20,49,24,0.5
CCCCC(=O)Nc1ccc(C(=O)Nc2nc(CC(=O)OCC)cs2)cc1,0.3,9,22,68*,0.8
O=C1c2ccccc2C(=O)N1CCSc1n[nH]c(=S)s1,0.2,4,6,82*,0.9
COC(=O)c1cc(C)nc(N)c1C#N,1.1,7,12,-12,0.9
COc1ccc(C/C(N)=N/OC(C)=O)cc1OC,.,11,.,.,.
CC1CN(C2CCCCC2)c2nc3c(c(=O)[nH]c(=O)n3C)n2C1 (stereo not drawn),0.4,5,7,56*,0.9
CCS(=O)(=O)c1ccc2oc(SCC(=O)NCCC3=CCCCC3)nc2c1,0.3,11,44,72*,0.6
SMILES,CYP2C9 activ,Measles CPE,CYP2C19 inhib,CYP2C9 inh,CYP2C19 activ
C#CCn1c(S(=O)(=O)Cc2ccc(OC)cc2)nc(-c2ccccc2)c1-c1ccccc1,0.2,13,64*,82*,0.4
CCc1cc(=O)oc2cc(OCC(=O)N3CCc4ccccc43)ccc12,0.9,.,19,7,0.8
O=C(NCCC1=CCCCC1)C1CCN(c2nc3ccccc3o2)CC1,0.6,9,23,40,0.8
COc1ccc(NC(=O)Cc2coc3cc(C)ccc23)cc1S(=O)(=O)N1CCOCC1,.,4,.,.,.
Cc1ccc(NC(=O)CCC(=O)NCCO)cc1,1.1,-1,12,-9,0.9
COC(=O)c1cccc(NC(=O)C2COc3ccccc3O2)c1C (stereo not drawn),0.7,23,64*,28,0.4
Cc1ccc(N(CC(=O)N2CCOCC2)S(C)(=O)=O)cc1C,1,15,-1,3,1
CC(=O)N1CCc2cc(S(=O)(=O)NCCCN3CCN(Cc4ccccc4)CC3)ccc21,0.5,17,52*,50,0.5
CCc1cc(=O)oc2c(CN3CCN(C)CC3)c(O)c(Cl)cc12,1,28,-11,-2,1.1
Cc1ccc(S(=O)(=O)Nc2cc(C)c(O)c(S(=O)(=O)c3ccc(C)cc3)c2)cc1,0.2,7,36,77*,0.6
Cc1cc(=O)n2[nH]cnc2n1,.,21,.,.,.
COc1ccc(NC(=O)CN2CCN(CC(=O)Nc3ccccc3F)CC2)c(OC)c1,0.3,8,98*,71*,0
Cc1ccc2nc(-c3cccc(NC(=O)c4ccc5c(c4)OCCO5)c3)oc2c1,0.1,8,64*,87*,0.4
CC(=O)Cc1nsc(Nc2ccc3c(c2)OCCO3)n1,0.3,8,45,72*,0.6
O=C(C(Cc1ccccc1)n1cccc1)N1CCN(c2ccccc2)CC1 (stereo not drawn),0.6,6,95*,43,0.1
c1ccc(-c2cc(-c3nc(-c4cccnc4)no3)c3ccccc3n2)cc1,0.9,.,9,10,0.9
CCOc1cc(CNc2ccc(N(C)C)cc2)cc(Br)c1OCC(=O)NC(C)(C)C,0,20,96*,96*,0
Cc1ccc2c(c1)nnn2C1CCN(S(=O)(=O)c2ccc3ccccc3c2)CC1,.,3,.,.,.
COC(=O)C1=NN[C@H](C(=O)OC(C)(C)C)[C@H]1c1ccccc1,.,15,.,.,.
O=C(Nc1ccc2oc(-c3ccccc3F)nc2c1)c1ncn[nH]1,0.8,1,31,21,0.7
COc1ccc(C(c2sc3nc(C)nn3c2O)N2CCN(CCO)CC2)cc1OC (stereo not drawn),1,2,-3,2,1
O=C1CC(c2ccccc2)CC2=C1CN(C1CCCCC1)CN2 (stereo not drawn),1.2,3,39,-21,0.6
O=c1cc2c(nn1Cc1ccc(Cl)cc1Cl)-c1ccccc1CC2,0.3,23,51*,67*,0.5
NNC(=O)c1ccncc1,.,28,.,.,.
Cc1ccc(Cn2c(SCC(=O)N/N=C/c3ccc(C)o3)nc3ccccc32)cc1,0.8,16,6,19,0.9
COc1ccc(S(=O)(=O)NCc2ccc3c(c2)cc(C)n3C)cc1,0.8,20,76*,18,0.2

# Screening data from PubChem.
